# Records with an inconclusive call do not appear. Where a call stands in place of a potency, no number is given. Active and inactive are the calls of the source. Calls come from the whole dose curve; as a rule, active = well fitted cell-killing curve with a large enough effect; inconclusive = small, poorly fitted or top-dose-only effect, or effect the other way; inactive = no such curve, though single readings can be large or run the other way.
# Assay: Quantitative High-Throughput drug screen in 47 multiple myeloma cell lines against the NCATS MIPE library collection: PE2_PLB cell viability assay (AID 1919869); note: nearly all actives have a fitted effect of over 35% in size
# Details: PE2_PLB myeloma cells viability, ATP luminescence, 48 h; series mostly up to 45.8 µM
# From the text: PI: Beverly A. Mock Ph.D.
# Laboratory of Cancer Biology and Genetics,
# Center for Cancer Research, National Cancer Institute,
# National Institute of Health, Bethesda, Maryland
# Drug resistance and disease progression are common in multiple myeloma (MM) patients, underscoring the need for new therapeutic combinations. […] We hypothesized that effective combinations would reduce MYC expression and enhance p16 activity. […] These preclinical data identify potentially useful drug combinations for evaluation in drug-resistant MM and reveal potential mechanisms of combined drug sensitivity.
# Described herein is the primary MIPE qHTS used to cherrypick compounds. Validated compounds were then further tested for potential synergistic activiy.
# [1] Peat TJ, Gaikwad SM, Dubois W, Gyabaah-Kessie N, Zhang S, Gorjifard S, Phyo Z, Andres M, Hughitt VK, Simpson RM, Miller MA, Girvin AT, Taylor A, Williams D, D'Antonio N, Zhang Y, Rajagopalan A, Flietner E, Wilson K, Zhang X, Shinn P, Klumpp-Thomas C, McKnight C, Itkin Z, Chen L, Kazandijian D, Zhang J, Michalowski AM, Simmons JK, Keats J, Thomas CJ, Mock BA. Drug combinations identified by high-throughput screening promote cell cycle transition and upregulate Smad pathways in myeloma. Cancer Lett. 2023 Aug 1;568:216284. doi: 10.1016/j.canlet.2023.216284. Epub 2023 Jun 24. PMID: 37356470; PMCID: PMC10408729.
# SEQUENCE No. (e.g., 1, 2, 3, etc.); […] (e.g., Cells, Incubation, Reagent, etc.); VALUE and DESCRIPTION.
# 1; Cells; 5 uL; white, solid bottom 1536-well Greiner assay plate.
# 2; Compounds; 23 nL; Kalypsis pin tool (Wako USA) equipped with a 1536-well pin head to transfer to the assay plates.
# 3; Incubation; 48 hours; 37C incubation.
# 4; Reagent;5uL; CellTiter Glo (Promega).
# 5; Detector; 425V; Luminescence; Viewlux PerkinElmer.
# NOTES (numbers refer to Sequence numbers above)
# 1. The cell-based screening methods employed in this study were like those previously published. Briefly, the corresponding myeloma cell lines were screened in 1,536-well plates with 500 cells, 5-uL per well for inhibition of cell viability (assessed by measuring ATP levels with CellTiterGlo).
# 2. NCATS MIPE 4.0 library of approved and investigational drugs were added using the Kalypsis pin tool. Wells treated with DMSO only for 100% viability and media only for 0% viability were used as controls.
# 3. The assay plates were covered and incubated for 48 hours in a 37C, 5% CO2 incubator with controlled humidity.
# 4. After 48 hours, CellTilter-GloTM luminescent substrate mix (Promega) reagent was added to the assay plate and plates we incubated for 5 min at room temperature.
# 5. Signal was measured as median relative luminescence units on a ViewLux (PerkinElmer) multiplate reader.
# [1] Heske CM, Davis MI, Baumgart JT, Wilson K, Gormally MV, Chen L, Zhang X, Ceribelli M, Duveau DY, Guha R, Ferrer M, Arnaldez FI, Ji J, Tran HL, Zhang Y, Mendoza A, Helman LJ, Thomas CJ. Matrix Screen Identifies Synergistic Combination of PARP Inhibitors and Nicotinamide Phosphoribosyltransferase (NAMPT) Inhibitors in Ewing Sarcoma. Clin Cancer Res. 2017 Dec 1;23(23):7301-7311. doi: 10.1158/1078-0432.CCR-17-1121. Epub 2017 Sep 12. PMID: 28899971; PMCID: PMC6636827.
# Potency is the fitted concentration of half-maximal effect.
row,Compound,Potency
1,Cc1ccc(-c2cc(C(F)(F)F)nn2-c2ccc(S(N)(=O)=O)cc2)cc1,inactive
2,CC(C)NCC(O)COc1ccc(CCOCC2CC2)cc1 (stereo not given),inactive
3,COc1ccc(C2CNC(=O)C2)cc1OC1CCCC1 (stereo not given),inactive
4,Cn1cnc2c1c(=O)[nH]c(=O)n2C,9.35 µM (active)
5,CC[C@@]1(O)C(=O)OCc2c1cc1n(c2=O)Cc2cc3c(CN(C)C)c(O)ccc3nc2-1,0.662 µM (active)
6,Cc1ccc(C(=O)Nc2ccc(S(=O)(=O)O)c3cc(S(=O)(=O)O)cc(S(=O)(=O)O)c23)cc1NC(=O)c1cccc(NC(=O)Nc2cccc(C(=O)Nc3cc(C(=O)Nc4ccc(S(=O)(=O)O)c5cc(S(=O)(=O)O)cc(S(=O)(=O)O)c45)ccc3C)c2)c1,5.9 µM (active)
7,CN(C)CCOC(c1ccccc1)c1ccccc1,7.43 µM (active)
8,O=c1c(O)c(-c2ccc(O)c(O)c2)oc2cc(O)cc(O)c12,18.7 µM (active)
9,COc1ccc2c(c1)c(CC(=O)O)c(C)n2C(=O)c1ccc(Cl)cc1,inactive
10,CC(C)C(=O)Nc1ccc([N+](=O)[O-])c(C(F)(F)F)c1,3.32 µM (active)
11,CC(C(=O)O)c1cccc(C(=O)c2ccccc2)c1 (stereo not given),23.5 µM (active)
12,Clc1ccc(C(c2ccccc2Cl)C(Cl)Cl)cc1 (stereo not given),inactive
13,COc1cc2nc(N(C)CCCNC(=O)C3CCCO3)nc(N)c2cc1OC (stereo not given),inactive
14,CC(CCc1ccc(O)cc1)NCCc1ccc(O)c(O)c1 (stereo not given),20.9 µM (active)
15,O=c1c(-c2ccc(O)cc2)coc2cc(O)cc(O)c12,inactive
16,Nc1nc2c(ncn2COC(CO)CO)c(=O)[nH]1,23.5 µM (active)
17,COc1ccc2[nH]cc(CCNC(C)=O)c2c1,inactive
18,Nc1c2c(nc3ccccc13)CCCC2,inactive
19,O=C1N(c2ccccc2)c2ccccc2C1(Cc1ccncc1)Cc1ccncc1,20.9 µM (active)
20,CC#C[C@]1(O)CC[C@H]2[C@@H]3CCC4=CC(=O)CCC4=C3[C@@H](c3ccc(N(C)C)cc3)C[C@@]21C,0.833 µM (active)

row,Compound,Potency
1,Cc1cn([C@H]2C[C@H](N=[N+]=[N-])[C@@H](CO)O2)c(=O)[nH]c1=O,20.9 µM (active)
2,CN(C)C(=N)N=C(N)N,inactive
3,CN1C2CCC1CC(OC(=O)C(CO)c1ccccc1)C2 (stereo not given),inactive
4,OCCN1CCN(CCCN2c3ccccc3Sc3ccc(C(F)(F)F)cc32)CC1,20.9 µM (active)
5,O=C(Nc1ccc([N+](=O)[O-])cc1Cl)c1cc(Cl)ccc1O,0.526 µM (active)
6,O=C(c1ccc(F)cc1)C1CCN(CCn2c(=O)[nH]c3ccccc3c2=O)CC1,inactive
7,CN(C)C(=O)C(CCN1CCC(O)(c2ccc(Cl)cc2)CC1)(c1ccccc1)c1ccccc1,26.4 µM (active)
8,NCCS(=O)(=O)O,inactive
9,CC(=O)OCC(CCn1cnc2cnc(N)nc21)COC(C)=O,inactive
10,CCc1cccc2c3c([nH]c12)C(CC)(CC(=O)O)OCC3 (stereo not given),inactive
11,CN1CCN(C2=Nc3cc(Cl)ccc3Nc3ccccc32)CC1,inactive
12,COc1cc2c(c(OC)c1OC)-c1ccc(OC)c(=O)cc1[C@@H](NC(C)=O)CC2,inactive
13,O=C1Cc2cc(CCN3CCN(c4nsc5ccccc45)CC3)c(Cl)cc2N1,18.7 µM (active)
14,CC(C)NCC(O)c1ccc(O)c(O)c1 (stereo not given),1.48 µM (active)
15,CCOC(=O)C(C)(C)Oc1ccc(Cl)cc1,inactive
16,COc1cc2nc(N3CCN(C(=O)C4COc5ccccc5O4)CC3)nc(N)c2cc1OC (stereo not given),18.7 µM (active)
17,COc1ccccc1OCC(O)CN1CCN(CC(=O)Nc2c(C)cccc2C)CC1 (stereo not given),inactive
18,O=c1[nH]cc(F)c(=O)[nH]1,inactive
19,CC(C)Cc1ccc(C(C)C(=O)O)cc1 (stereo not given),inactive
20,CCOC(=O)c1ncn2c1CN(C)C(=O)c1cc(F)ccc1-2,inactive
